In PubChem BioAssay (Tox21) one finds Potency and outcome data, which are given here for nine molecules.

Experiment [1] is described as follows: qHTS assay to identify small molecule agonists of the peroxisome proliferator-activated receptor delta (PPARd) signaling pathway - cell viability counter screen (AID 743211). Also: nearly all actives have a fitted effect of over 55% in size. The essentials: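 PPARd-bla HEK293H cells (UAS-beta-lactamase reporter) were treated with compounds for 17 h at 37 C. Viability was then read in the same wells by CellTiter-Glo luminescence after 30 min at room temperature.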
On the technique in general: In qHTS, concentration-response curves come from the screen itself.

The target of experiment [2] is Peroxisome proliferator-activated receptor delta (Homo sapiens) (UniProt Q03181). Description: qHTS assay to identify small molecule agonists of the peroxisome proliferator-activated receptor delta (PPARd) signaling pathway (AID 743212; calls by dose curve). The essentials: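 HEK293H UAS-bla reporter cells, human PPARd system; compounds delivered in DMSO after 5 h plating, then at 37 C. Beta-lactamase FRET read, 2 h RT substrate step.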
Sequence of Peroxisome proliferator-activated receptor delta (Homo sapiens) (Q03181 whole entry, looked up): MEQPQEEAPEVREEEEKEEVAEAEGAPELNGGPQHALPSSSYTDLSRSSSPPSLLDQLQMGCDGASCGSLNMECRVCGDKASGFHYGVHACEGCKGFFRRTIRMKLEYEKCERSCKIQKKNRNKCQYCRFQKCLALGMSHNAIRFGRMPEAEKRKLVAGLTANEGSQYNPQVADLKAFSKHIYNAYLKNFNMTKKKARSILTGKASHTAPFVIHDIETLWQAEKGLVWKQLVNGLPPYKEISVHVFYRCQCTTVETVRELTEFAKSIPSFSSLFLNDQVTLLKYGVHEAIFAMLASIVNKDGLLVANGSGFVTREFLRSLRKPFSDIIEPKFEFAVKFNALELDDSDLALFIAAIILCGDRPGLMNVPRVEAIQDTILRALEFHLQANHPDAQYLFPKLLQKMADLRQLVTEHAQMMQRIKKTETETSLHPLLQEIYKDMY

A short description of experiment [3]: qHTS assay to identify small molecule antagonists of the peroxisome proliferator-activated receptor delta (PPARd) signaling pathway - cell viability counter screen (AID 743213). Also: nearly all actives have a fitted effect of over 50% in size. The essentials: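 Viability counter-screen, qHTS format: PPARd-bla HEK293H, L165041 300 nM final, 17 h compound exposure at 37 C, CellTiter-Glo luminescence after 30 min RT.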
Experiment [4] has as its target Peroxisome proliferator-activated receptor delta (Homo sapiens) (UniProt Q03181). Description: qHTS assay to identify small molecule antagonists of the peroxisome proliferator-activated receptor delta (PPARd) signaling pathway (AID 743215; active = well fitted inhibition curve with a large enough effect in the signal ratio in the repeat runs, not every such curve was filed as active; the % refers to the signal ratio;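 also: cells stimulated with agonist L165041 at 300 nM final during compound exposure; series mostly up to about 62 µM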). A digest of the protocol:
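Read-out is beta-lactamase FRET fluorescence, measured 2 h after substrate addition at room temperature. Beforehand, UAS-bla HEK293H cells carrying the PPARd reporter were exposed to compounds with L165041 at 300 nM final for 17 h at 37 C.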

Experiment [5] deals with Bile acid receptor (Homo sapiens) (UniProt Q96RI1). As to the kind of experiment: qHTS assay to identify small molecule antagonists of the farnesoid-X-receptor (FXR) signaling pathway (AID 743217; active = well fitted inhibition curve with a large enough effect in the signal ratio in the repeat runs, not every such curve was filed as active; the % refers to the signal ratio). A digest of the protocol: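 HEK 293T FXR-UAS-bla, 5000 cells/well; compound + CDCA 50 uM final; 16 h, 37 °C; B/G FRET substrate 2 h RT; fluorescence.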
Sequence of Bile acid receptor (Homo sapiens) (Q96RI1 whole entry, looked up): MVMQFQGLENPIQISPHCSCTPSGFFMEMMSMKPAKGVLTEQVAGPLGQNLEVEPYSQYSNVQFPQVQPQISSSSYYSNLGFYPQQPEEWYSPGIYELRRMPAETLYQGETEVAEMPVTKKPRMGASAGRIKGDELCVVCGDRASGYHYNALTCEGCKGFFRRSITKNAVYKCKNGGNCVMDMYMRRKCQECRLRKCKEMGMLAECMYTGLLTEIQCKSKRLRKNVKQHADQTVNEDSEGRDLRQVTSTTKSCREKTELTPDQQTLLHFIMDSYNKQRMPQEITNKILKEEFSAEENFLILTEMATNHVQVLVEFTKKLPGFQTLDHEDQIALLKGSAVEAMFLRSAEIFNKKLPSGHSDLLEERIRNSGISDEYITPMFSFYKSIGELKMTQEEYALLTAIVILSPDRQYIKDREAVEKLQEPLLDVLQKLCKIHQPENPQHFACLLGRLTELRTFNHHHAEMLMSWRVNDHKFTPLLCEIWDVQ
Experiment [6] is described as follows: qHTS assay to identify small molecule agonists of the farnesoid-X-receptor (FXR) signaling pathway - cell viability counter screen (AID 743218). Also: nearly all actives have a fitted effect of over 45% in size. The essentials:
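HEK 293T FXR-bla cells; 5 h pre-incubation, 16 h compound exposure at 37 C; LiveBLAzer substrate 2 h RT, then CellTiter-Glo 30 min RT, luminescence.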

Experiment [7] has as its target Bile acid receptor (Homo sapiens) (UniProt Q96RI1). Description: qHTS assay to identify small molecule agonists of the farnesoid-X-receptor (FXR) signaling pathway (AID 743220; active = well fitted activation curve with a large enough effect in the signal ratio in the repeat runs, not every such curve was filed as active; the % refers to the signal ratio). A digest of the protocol:
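Beta-lactamase reporter under UAS control in GeneBLAzer FXR HEK 293T cells (5000/well) measured with LiveBLAzer FRET substrate after 2 h at room temperature. Compound exposure lasted 16 h at 37C.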

A short description of experiment [8]: qHTS assay to identify small molecule antagonists of the farnesoid-X-receptor (FXR) signaling pathway - cell viability counter screen (AID 743221; active = well fitted cell-killing curve with a large enough effect in the repeat runs, not every such curve was filed as active; also: nearly all actives have a fitted effect of over 50% in size). A digest of the protocol:
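FXR-UAS-bla HEK 293T cells were treated with test compounds plus chenodeoxycholic acid (50 uM final) for 16 h at 37 C. Cell viability in the same wells was then read as CellTiter-Glo luminescence after 30 min at room temperature.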

The nature of experiment [9]: qHTS assay to identify small molecule agonists of the vitamin D receptor (VDR) signaling pathway - cell viability counter screen (AID 743224). Also: series mostly up to about 63 µM; nearly all actives have a fitted effect of over 50% in size. A digest of the protocol: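 Luminescence from CellTiter-Glo, read after 30 min at room temperature, reports viability of VDR-bla cells treated with compounds for 16 h at 37C in the wells used for the beta-lactamase FRET read.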

Experiment [10] in a line: qHTS assay to identify small molecule antagonists of the vitamin D receptor (VDR) signaling pathway - cell viability counter screen (AID 743225). Also: nearly all actives have a fitted effect of over 50% in size. The essentials: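 VDR-bla HEK 293T cells, 4 h pre-incubation at 37C, then compound plus 1-alpha,25-dihydroxyvitamin D3 (3 nM final) for 16 h. After the beta-lactamase FRET read, CellTiter-Glo was added to the same wells; luminescence after 30 min at room temperature.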

The nature of experiment [11]: qHTS assay to identify small molecule agonists of the NFkB signaling pathway - cell viability counter screen (AID 1159515; calls by dose curve; also: series mostly up to about 61 µM; nearly all actives have a fitted effect of over 55% in size). The essentials: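 Luminescence from CellTiter-Glo (30 min, room temperature) gives viability, measured in the same wells as the beta-lactamase reporter read. Cells were NFkB-bla ME-180, 2,000 per well, treated 5 hr with compounds.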
Experiment [12] is described as follows: qHTS assay to identify small molecule agonists of the endoplasmic reticulum stress response signaling pathway - cell viability counter screen (AID 1159517; calls by dose curve). A digest of the protocol:
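Cells, HeLa ESRE-bla; density, 1,500/well; dosing, 5 hr at 37 C, 5% CO2; readout, CellTiter-Glo luminescence after 30 min RT.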

Experiment [13] is described as follows: qHTS assay to identify small molecule antagonists of the retinoid-related orphan receptor gamma (ROR-gamma) signaling pathway - cell viability counter screen (AID 1159520). Also: nearly all actives have a fitted effect of over 50% in size. The essentials:
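Cytotoxicity was read from cellular ATP (CellTiter-Glo luminescence) after 16 hr at 37 C with 1 uM doxycycline induction. The inducer was added 2 hr after compound transfer to Tet-on ROR gamma CHO cells.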

The target in experiment [14] is Nuclear receptor ROR-gamma (Homo sapiens) (UniProt P51449). As to the kind of experiment: qHTS assay to identify small molecule antagonists of the retinoid-related orphan receptor gamma (ROR-gamma) signaling pathway (AID 1159521; also: nearly all actives have a fitted effect of over 50% in size; also: potency is read from the fitted curve at half-maximal effect). A digest of the protocol: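 Tet-on RORγ CHO cells carrying a ROR response element–luciferase reporter were pretreated with compounds for 2 h, then induced with 1 uM (final) doxycycline hyclate for 16 h at 37 C. Antagonism was read as decreased ONE-Glo luminescence.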

Experiment [15] is described as follows: qHTS assay to identify small molecule agonists of the AP-1 signaling pathway - cell viability counter screen (AID 1159525; calls by dose curve; also: nearly all actives have a fitted effect of over 55% in size). The essentials:
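Luminescent ATP readout (Cell Titer Glo, 30 min RT), normalised to DMSO and tetra n-octyl ammonium bromide controls. Cells were ME-180 AP-1-bla in 0.5% dialyzed FBS Opti-MEM, with a 5 h, 37 °C compound exposure.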

The nature of experiment [16]: qHTS assay to identify small molecule agonists of the AP-1 signaling pathway (AID 1159526; calls by dose curve).
For experiment [17], the target named is Retinoic acid receptor RXR-alpha (Homo sapiens) (UniProt P19793). As to the kind of experiment: qHTS assay to identify small molecule agonists of the RXR signaling pathway (AID 1159527; calls by dose curve; also: nearly all actives have a fitted effect of over 35% in size). The essentials: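 GeneBLAzer RXR-alpha-UAS-bla HEK 293T cells in medium with 2% charcoal-stripped FBS, pre-incubated 5 hr at 37 C, then exposed to compounds 16 hr. Beta-lactamase reporter read by FRET substrate, 2 hr room temperature, 460/530 nm emission.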
Sequence of Retinoic acid receptor RXR-alpha (Homo sapiens) (P19793 whole entry, looked up): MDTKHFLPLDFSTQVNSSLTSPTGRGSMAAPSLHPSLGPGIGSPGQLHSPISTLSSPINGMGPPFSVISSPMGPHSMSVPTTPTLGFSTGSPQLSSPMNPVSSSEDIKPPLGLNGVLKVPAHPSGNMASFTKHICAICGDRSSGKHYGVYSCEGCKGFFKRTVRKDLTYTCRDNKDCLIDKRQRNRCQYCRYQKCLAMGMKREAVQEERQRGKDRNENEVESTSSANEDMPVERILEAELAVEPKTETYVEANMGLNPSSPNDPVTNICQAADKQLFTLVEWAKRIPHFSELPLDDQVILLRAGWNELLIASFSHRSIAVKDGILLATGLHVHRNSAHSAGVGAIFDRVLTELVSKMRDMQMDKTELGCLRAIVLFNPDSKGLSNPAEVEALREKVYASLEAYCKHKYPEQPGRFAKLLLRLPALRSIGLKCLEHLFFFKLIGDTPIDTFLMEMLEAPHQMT

For experiment [18], the target named is Vitamin D3 receptor (Homo sapiens) (UniProt P11473). As to the kind of experiment: qHTS assay to identify small molecule agonists of the vitamin D receptor (VDR) signaling pathway (AID 743222; calls by dose curve). A digest of the protocol:
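VDR-bla cells, 2,000/well; 4 h preincubation 37C; cpd (DMSO) 16 h; LiveBLAzer B/G substrate 2 h RT; fluorescence intensity read.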

Experiment [19] has the same target. Description: qHTS assay to identify small molecule antagonists of the vitamin D receptor (VDR) signaling pathway (AID 743223; active = well fitted inhibition curve with a large enough effect in the signal ratio in the repeat runs, not every such curve was filed as active; the % refers to the signal ratio). A digest of the protocol:
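VDR-bla cells were plated, incubated 4 h at 37C, then given compound and 1alpha,25-dihydroxyvitamin D3 (3 nM final). After 16 h at 37C, LiveBLAzer B/G FRET substrate was added for 2 h at room temperature and fluorescence read.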

Experiment [20] in a line: qHTS assay to identify small molecule agonists of the endoplasmic reticulum stress response signaling pathway (AID 1159516; active = well fitted activation curve with a large enough effect in the signal ratio in the repeat runs, not every such curve was filed as active; the % refers to the signal ratio). The essentials:
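Read-out is beta-lactamase cleavage of a FRET substrate (405 nm excitation; 460 and 530 nm emissions) in ESRE-bla HeLa cells after a 5 hr compound exposure at 37 C. Substrate incubation ran 2 hr at room temperature.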

Results filed as inconclusive are left out. Values without a mark were called inactive. Active and inactive are the calls of the source. Unless noted, calls follow the shape of the dose curve; as a rule, active = well fitted curve in the direction sought with a large enough effect in the repeat runs; inconclusive = weak or mixed curves; inactive = no such curve, though single readings can be large; an effect the other way counts as inactive or inconclusive.

Sequence of Vitamin D3 receptor (Homo sapiens) (P11473 whole entry, looked up): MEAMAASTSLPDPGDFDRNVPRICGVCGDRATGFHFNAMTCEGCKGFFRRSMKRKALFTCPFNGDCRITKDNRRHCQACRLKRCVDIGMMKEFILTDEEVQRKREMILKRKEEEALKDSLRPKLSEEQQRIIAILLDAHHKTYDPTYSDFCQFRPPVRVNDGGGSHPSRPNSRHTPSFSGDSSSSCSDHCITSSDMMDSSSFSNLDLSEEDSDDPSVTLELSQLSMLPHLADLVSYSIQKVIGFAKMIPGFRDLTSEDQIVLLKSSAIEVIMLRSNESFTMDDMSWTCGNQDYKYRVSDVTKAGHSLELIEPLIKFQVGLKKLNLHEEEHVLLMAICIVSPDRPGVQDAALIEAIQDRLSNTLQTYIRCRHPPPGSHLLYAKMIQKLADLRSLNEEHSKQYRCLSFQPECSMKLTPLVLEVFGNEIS

With `CCN(CC)CCOC(=O)C1(c2ccccc2)CCCC1`, the Potency result in experiment [1], in experiment [3], in [6], in experiment [8], in experiment [9] and in experiment [10] was “inactive” throughout. For the same molecule, the Potency result in experiment [11], in experiment [13], in [14], in [15], in [16] and in experiment [17] was “inactive” each time. The call in experiment [2], in experiment [4], in experiment [5], in experiment [7] and in experiment [12] was inactive.
`CCOc1ccc(NC(=O)CC(C)=O)cc1`: the Potency result in experiment [1], in experiment [3], in experiment [6], in [8], in [9] and in experiment [10] was “inactive” each time. Moreover, the Potency result in experiment [11], in [14], in experiment [15] and in experiment [16] was “inactive” in each case. Further, the molecule was classed as inactive in experiment [2], in [18] and in [12].
For the molecule `CC(C(=O)O)c1ccc(C(=O)c2ccccc2)s1` (stereo not drawn), the Potency result in experiment [1], in experiment [3], in experiment [6], in experiment [8], in experiment [19] and in experiment [9] was “inactive” each time. For the same molecule, the Potency result in experiment [10], in experiment [11], in [13], in [14], in experiment [15] and in experiment [16] was “inactive” throughout. Besides, the call in experiment [2], in experiment [4], in experiment [5], in experiment [7], in experiment [18] and in experiment [12] was inactive.
For the molecule `CCN(CC)C(C)=O`, the Potency result in experiment [1], in experiment [3], in experiment [8], in experiment [19], in experiment [9] and in experiment [11] was “inactive” each time. Also, the Potency result in experiment [14], in [15] and in experiment [16] was “inactive” throughout. In addition, the molecule was classed as inactive in [2], in [4], in experiment [18] and in experiment [12].
Take `CCCCCc1ccc(N)cc1`: the Potency result in experiment [1], in experiment [6], in experiment [8], in [19], in experiment [9] and in experiment [11] was “inactive” each time. Besides, the Potency entry in [13], in [14], in [15] and in experiment [17] was “inactive” in each case. In addition, the molecule was called inactive in experiment [2], in [18] and in experiment [12].
On to `Cn1c(N)nc2nc[nH]c2c1=O`, for which the Potency entry in experiment [1], in [3], in experiment [6], in experiment [8], in experiment [19] and in [9] was “inactive” each time. Besides, the Potency result in experiment [10], in experiment [11], in experiment [20] and in experiment [15] was “inactive” throughout. Besides, the call in [2], in experiment [4], in [5], in [7], in experiment [18] and in [12] was inactive. In addition, the Potency in experiment [14] is 27 µM (active).
With `O=C(c1ccc(O)cc1)c1ccc(O)cc1`, the Potency entry in experiment [1], in experiment [6], in [8], in [9], in experiment [11] and in experiment [13] was “inactive” throughout. Moreover, the Potency entry in [14], in experiment [15] and in experiment [16] was “inactive” throughout. The call in experiment [2], in experiment [18] and in [12] was inactive.
With `C=CC(=O)OCCOC(=O)CCC(=O)O`, the Potency result in experiment [1], in experiment [3], in [19], in [9], in experiment [10] and in [11] was “inactive” throughout. For the same molecule, the Potency result in experiment [13], in experiment [14], in experiment [15] and in experiment [17] was “inactive” throughout. For the same molecule, the result in [4], in experiment [5], in experiment [7], in experiment [18] and in [12] was inactive.
Take `COc1ccc(OC)c(OC)c1`: the Potency entry in [3], in [6], in experiment [8], in experiment [19], in experiment [9] and in experiment [10] was “inactive” throughout. Also, the Potency result in [11], in experiment [13], in experiment [14], in experiment [15] and in [16] was “inactive” each time. For the same molecule, the outcome in experiment [5], in [7], in experiment [18] and in [12] was inactive.
